Results on 40 compounds are retold here after PubChem BioAssay (Tox21).

Records with an inconclusive call do not appear. A number with no mark means an inactive call. Active and inactive are the calls of the source. Calls follow the shape of the dose curve; as a rule, active = well fitted activation curve with a large enough effect in the repeat runs; inconclusive = weak or mixed curves; inactive = no such curve, though single readings can be large or run the other way.
% is scaled to controls: 0 for no effect and ±100 for the full control effect; potency is read from the fitted curve at half-maximal effect.

Sequence of Nuclear receptor subfamily 1 group I member 3 (Homo sapiens) (Q14994 whole entry, looked up): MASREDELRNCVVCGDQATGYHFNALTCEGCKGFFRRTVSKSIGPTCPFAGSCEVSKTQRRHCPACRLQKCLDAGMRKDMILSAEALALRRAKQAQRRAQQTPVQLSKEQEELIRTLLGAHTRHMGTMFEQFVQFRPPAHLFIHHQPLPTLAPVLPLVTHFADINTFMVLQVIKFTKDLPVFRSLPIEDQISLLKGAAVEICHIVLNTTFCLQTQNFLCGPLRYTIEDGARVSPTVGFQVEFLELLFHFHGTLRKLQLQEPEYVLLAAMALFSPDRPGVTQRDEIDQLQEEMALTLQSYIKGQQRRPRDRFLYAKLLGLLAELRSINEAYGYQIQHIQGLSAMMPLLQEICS

The target in the assay is Nuclear receptor subfamily 1 group I member 3 (Homo sapiens) (UniProt Q14994). The assay is described as follows: qHTS assay to identify small molecule agonists of the constitutive androstane receptor (CAR) signaling pathway (AID 1224839). Also: nearly all actives have a fitted effect of over 15% in size.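 As to activation: HepG2 cells stably carrying human CAR and a CYP2B6 luciferase reporter.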 Conditions: HepG2 hCAR CYP2B6-luciferase, agonist mode, 24 h; series mostly up to 92.4 µM; activation: at the top concentration. An excerpt:
National Center for Advancing Translational Sciences [NCATS] NIH Chemical Genomics Center [NCGC] U.S. Environmental Protection Agency [EPA] National Institutes of Environmental Health Sciences [NIEHS] National Toxicology Program [NTP] Assay overview: The constitutive androstane receptor (CAR) is a nuclear receptor which regulates multiple drug metabolizing enzymes (DMEs) and transporters. Activating CAR will generally increase the transcription and subsequent translation of CYP2B6 and CYP3A4. These two DMEs represent about 50% of the drug metabolizing potential in the body. […] Recently, there have also been studies performed indicating CARs role in energy metabolism and cancer therapy. Therefore, inducing CARs activity could have a potential effect on diabetes and cancer. Identifying environmental toxins and compounds which modulate CAR, through the use of the Tox21 10K compound collection, will be an important step in determining the toxicity and potential therapeutic effects these factors will have on the human body.
Assay Protocol Summary: A double-stable (hCAR and CYP2B6-2.2kb) transfected cell line, derived from human hepatoma (HepG2) cells, was utilized for the duration of the quantitative high-throughput screens. The HepG2-CYP2B6-hCAR cells suspended in DMEM culture medium supplemented with 10% FBS, 5 ug/mL blasticidin, 0.5 mg/mL geneticin, 100 U/mL penicillin and 100 ug/mL streptomycin were dispensed at 2500 cells/4 uL/well in 1536-well white solid bottom plates using a Multidrop Combi. After the assay plates were incubated at 37 C/5% CO2 for 4 hrs, 23 nL of compounds at 15 concentrations (from 5-48 columns) or positive control (from 1 to 4 columns) were transferred to the assay plates using a Pintool station. One uL of PK11195, was added using a Flying Reagent Dispenser to generate a final concentration of 0.75 uM PK11195 inside each well. After a 24 hr incubation period at 37 C/5% CO2, four uL of ONE-Glo reagent was added into the assay plates using a Flying Reagent Dispenser. After a 30 min incubation period at room temperature, the luminescence intensity in the assay plates was measured using a ViewLux plate reader.
(In general: In qHTS, concentration-response curves come from the screen itself.)
For `Cn1cnc2ncnc(N)c21`, the “activation” value was -3.84% [at 42.5 µM]. Still for that read-out and setting: then `C=CC(=O)OCCC#N`, with 2.05%; and `CC(O)C#CC(C)O` (stereo not given), with -16.1%; and `CCCCCCCC/C=C\CCCCCCCC(=O)OCCOC(=O)CCCCCCC/C=C\CCCCCCCC`, with 6.14%. As to `COc1ccccc1C=O`, the “activation” value was -1.01%. On to `C=C[C@](C)(O)CC[C@@H]1[C@@]2(C)CCCC(C)(C)[C@@H]2CC[C@@]1(C)O`, for which the “activation” value is 6.92%. The same measure, in the same setting: as for `CCOC(/C=C(\C)CCC=C(C)C)OCC`, the figure is 0.46%. `COc1cccc(O)c1`: the “activation” value was 9.3%.

Consider `O=C(Oc1ccccc1)c1cccc(C(=O)Oc2ccccc2)c1`, for which the Potency is 1.44 µM (active). For `NCCCC(O)(P(=O)(O)O)P(=O)(O)O`, the “activation” value is -2.54% [at 42.5 µM]. With `CCCCCCCCCCCC(=O)N(CC)CC`, the Potency was 54.5 µM (active).

`CC(=O)C=O`: the “activation” value is 1.1%. Still for that read-out and setting: as for `CCCCN(CCCC)CCC(O)c1cc2c(Cl)cc(Cl)cc2c2cc(C(F)(F)F)ccc12` (stereo not given), the figure is -0.284% [at 42.5 µM]; as for `O=C[C@H](O)[C@H](O)[C@H](O)CO`, -1.54%; as for `CCN1CCN(c2cc(-c3ccc(F)cc3)c3c(n2)CCCCCC3)CC1`, -1.24% [at 19 µM]. With `CCCCCCCC/C=C\CCCCCCCC(=O)NCc1ccc(O)c(OC)c1`, the “activation” value was 0.545% [at 42.5 µM]. On to `CCN(CC)CCNc1ccc(CO)c2sc3ccccc3c(=O)c12`, for which the “activation” value is -17.7% [at 42.5 µM]. As for `CCCCOc1ccc(C(=O)CCN2CCCCC2)cc1`, the “activation” value is 5.01% [at 42.5 µM]. As to `C(=C/c1ccccc1)/c1ccccc1`, the “activation” value was 1.67%. On to `N[C@@H](CSSC[C@H](N)C(=O)O)C(=O)O`, for which the activation was -0.0368% [at 0.349 µM].

`CCC(C)(C)c1cc(O)c(C(C)(C)CC)cc1O`: the “activation” value is -4.48%.

In the case of `O=CC1CC1`, the “activation” value is -3.86%. As to `CCOC(OCC)C(=O)c1ccccc1`, the “activation” value was 0.473%. `Brc1ccccc1-c1ccccc1`: the “activation” value is 4.88%.

Regarding `Brc1ccccn1`, the “activation” value was -1.2%.

For the compound `Cc1c(C(=O)O)cccc1[N+](=O)[O-]`, the “activation” value is -1%. `OCCCCl`: the “activation” value is -4.98%. On the same count and under the same terms, then `O=C(Nc1ccc(Cl)cc1)Nc1ccc(Cl)c(C(F)(F)F)c1`, with -1.94% [at 42.5 µM]; and `ClC/C=C\CCl`, with -1.41%; and `C=CC/C=C/C/C=C/C/C=C/C`, with -0.249%. Still for that read-out and setting: then `CC1(C)C(=O)N(Br)C(=O)N1Br`, with -1.98%. Consider `C#CC(O)CCC` (stereo not given), for which the “activation” value is 0.962%. The same measure, in the same setting: then `C=CC(=O)OCC(O)COc1ccccc1` (stereo not given), with -2.99%; and `CCCN(CCc1cccs1)[C@H]1CCc2c(O)cccc2C1`, with 0.794% [at 42.5 µM].

With `CCCCCCCCCCCCN(CCO)CCO`, the “activation” value was -13.2%. Turning to `Cc1cccc(N(C)C)c1`, the “activation” value was -0.128%. Consider `CN(C)c1ccc(N=NS(=O)(=O)O)cc1`, for which the Potency was 25.7 µM (active). For the compound `CCCCCCCC/C=C/CCCOC(C)=O`, the “activation” value was -0.3%. As for `C[C@@]12C(=O)OC(=O)[C@]1(C)C1CCC2O1`, the “activation” value was -16.3% [at 42.5 µM].

With `CCOC(=O)CN`, the “activation” value is 5.35%.
